# PubChem BioAssay (EPA / NIEHS)
# Calls of active or inactive are those of the source. How the source made its calls: active means hit-call score of the fitted dose curve at least 0.9, where 1 is the maximum; inactive means score below 0.9.
# Read-out: urokinase plasminogen activator (uPA), PLAU (gene 5328)
# Test: BSK_BE3C_uPA: BioMAP Diversity Plus: BE3C Assay for urokinase plasminogen activator (uPA) Biomarker Activity (AID 2283038);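 on outcome: uPA read one day after compound addition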
# Settings: primary human bronchial epithelial cells; actives raise or lower the signal
# Protocol: BSK_BE3C is a cell-based, multiplexed-readout assay that uses bronchial epithelial cell, a human lung primary cell, with measurements taken at 24 hours after chemical dosing in a 96-well plate.BSK_BE3CA is an assay component measured in the BSK_BE3C assay. It measures uPA antibody related to regulation of gene expression using ELISA technology.Data from the assay component BSK_BE3CA was analyzed into 1 assay endpoint. This assay endpoint, BSK_BE3CA, was analyzed with bidirectional fitting relative to DMSO as the negative control and baseline of activity. Using a type of binding reporter, gain or loss-of-signal activity can be used to understand changes in the signaling as they relate to the gene PLAU. Furthermore, this assay endpoint can be referred to as a primary readout, because this assay has produced multiple assay endpoints where this one serves a signaling function. To generalize the intended target to other relatable targets, this assay endpoint is annotated to the protease intended target family, where the subfamily is serine protease.
# The levels of cell surface (or secreted, indicated by the prefix "s") biomarker endpoints were measured by ELISA. Overt cytotoxicity to cells in confluent adherent cultures (all systems other than the BT system) was assessed by measuring total protein levels using sulforhodamine B (SRB) staining in parallel cultures at the time of biomarker measurements, indicated as SRB endpoints. For proliferation assays for adherent cell types, individual cell types are cultured at sub-confluence and relative cell numbers quantified by SRB staining at time points optimized for each system (48 h: 3C and CASM3C systems; 72 h: BT and HDF3CGF systems; 96 h: SAg system). SRB was performed by staining cells with 0.1% SRB after fixation with 10% TCA and reading wells at 560 nm.Viability and proliferation of PBMC (T cells) was quantified by Alamar Blue reduction for the SAg and BT systems. For PBMC viability (referred to as PBMC Cytotoxicity within the assay endpoint names), cells were plated (75,000/well in a 96-well plate) and then chemical samples added for 1 h before addition of activators, SEB and TSST-1 (20 ng/mL final concentration each). Cells were incubated for 90 h. Then, Alamar Blue (20 uL/well) (Invitrogen, Cat DAL1100) was added for 6 h, and the plates were read with a fluorescence microplate reader at 546/580 nm (excitation/emission). For PBMC proliferation, cells were plated and activated as above but incubated for only 16 h prior to addition of Alamar Blue. Plates were read after 6 h.
SMILES,outcome,AC50
Cc1ccc(O)cc1,inactive,–
CCOCCOCCOCCO,inactive,–
Nc1cccc(N)c1,inactive,–
CC(C)CC(C)(O)C#CC(C)(O)CC(C)C (stereo not given),inactive,–
CCCCCCc1ccc(O)cc1O,–,31.4 µM (active)
COC(=O)c1c(Cl)c(Cl)c(C(=O)OC)c(Cl)c1Cl,inactive,–
COCCOCCOCCOC,inactive,–
CCCCCCCCO,inactive,–
COC(=O)CC(=O)OC,inactive,–
Clc1nc(Cl)c(Cl)c(Cl)c1Cl,inactive,–
CC(=O)c1ccc2c(c1)[C@H](NC(=O)c1ccc(F)cc1)[C@@H](O)C(C)(C)O2,inactive,–
Cn1c(=O)c2c(ncn2C)n(C)c1=O,inactive,–
COc1ccc2sc(C(=O)Nc3nnn[nH]3)c(OC(C)C)c2c1,–,8.38 µM (active)
O=c1n(CC2CO2)c(=O)n(CC2CO2)c(=O)n1CC1CO1 (stereo not given),inactive,–
CC(C)CCCCCCOC(=O)c1ccc(C(=O)OCCCCCCC(C)C)c(C(=O)OCCCCCCC(C)C)c1,inactive,–
CCNc1ccccc1,inactive,–
COc1ccc(-n2nc(C(F)F)cc2-c2ccc(S(C)=O)cc2)cc1 (stereo not given),inactive,–
CC[C@H]1CC[C@H](NCc2cc3c(cc2OC)[C@H]2C[C@H]2C(=O)N3C)[C@H](c2ccccc2)N1,inactive,–
O=C(OC[C@H]1O[C@@H](OC(=O)c2cc(O)c(O)c(OC(=O)c3cc(O)c(O)c(O)c3)c2)[C@H](OC(=O)c2cc(O)c(O)c(OC(=O)c3cc(O)c(O)c(O)c3)c2)[C@@H](OC(=O)c2cc(O)c(O)c(OC(=O)c3cc(O)c(O)c(O)c3)c2)[C@@H]1OC(=O)c1cc(O)c(O)c(OC(=O)c2cc(O)c(O)c(O)c2)c1)c1cc(O)c(O)c(OC(=O)c2cc(O)c(O)c(O)c2)c1,–,1.87 µM (active)
O=C(O)c1cccc(Oc2ccccc2)c1,inactive,–

SMILES,outcome,AC50
C1N2CN3CN1CN(C2)C3,inactive,–
CCOC(=O)CC(CC(=O)OCC)(OC(C)=O)C(=O)OCC,inactive,–
CC(=O)OC[C@H]1O[C@@](COC(C)=O)(O[C@H]2O[C@H](COC(C)=O)[C@@H](OC(C)=O)[C@H](OC(C)=O)[C@H]2OC(C)=O)[C@@H](OC(C)=O)[C@@H]1OC(C)=O,inactive,–
Cc1ccc(S(=O)(=O)O)cc1C,inactive,–
O=C1OC(=O)C2C3C=CC(C3)C12 (stereo not given),inactive,–
On1ccccc1=S,–,5.4 µM (active)
CN(C)c1ccc(N=NS(=O)(=O)O)cc1,inactive,–
COc1ccc(/C=C/S(=O)(=O)NC(=O)c2ccc(C)cc2Cl)cc1,inactive,–
CCN(C(=O)c1cc(C)cc(OC[C@H](C)Nc2ccncc2)c1)C(C)C,inactive,–
CCOC(=O)COc1ccc2c(c1)CC(NCC(O)c1cccc(Cl)c1)CC2 (stereo not given),–,31.2 µM (active)
COC(=O)c1ccccc1O,inactive,–
CC(C)CCCCCCCOC(=O)CCCCC(=O)OCCCCCCCC(C)C,inactive,–
CC(=O)OCCC(C)C,inactive,–
CC[C@H]1OC(=O)[C@H](C)[C@@H](O[C@H]2C[C@@](C)(OC)[C@@H](O)[C@H](C)O2)[C@H](C)[C@@H](O[C@@H]2O[C@H](C)C[C@H](N(C)C)[C@H]2O)[C@](C)(O)C[C@@H](C)C(=O)[C@H](C)[C@@H](O)[C@]1(C)O,inactive,–
O=P(OC(CCl)CCl)(OC(CCl)CCl)OC(CCl)CCl,inactive,–
O=C(O)CCN(C1(C(=O)NO)CCCC1)S(=O)(=O)c1ccc(Oc2ccc(F)cc2)cc1,inactive,–
CC(C)=CCC/C(C)=C\CO,inactive,–
CCCCC(CC)COC(=O)CCCCCCCCC(=O)OCC(CC)CCCC (stereo not given),inactive,–
O=C1CCCCCN1,inactive,–
C=CC(=C)CCC=C(C)C,inactive,–
